Experiment in all cases: DAPPL (digital affinity profiling via proximity ligation, sequencing); 10 mM Tris-HCl pH 7.5, 50 mM NaCl, 1 mM DTT, 4% glycerol, room temperature, 30 min; GST-TFs on glutathione beads, 16-mer random dsDNA library, 0.1% formaldehyde crosslink after washing; high values mean tight binding
The target in one assay is T1, FLI1 (Homo sapiens, UniProt Q01543 1-452).
T1 sequence: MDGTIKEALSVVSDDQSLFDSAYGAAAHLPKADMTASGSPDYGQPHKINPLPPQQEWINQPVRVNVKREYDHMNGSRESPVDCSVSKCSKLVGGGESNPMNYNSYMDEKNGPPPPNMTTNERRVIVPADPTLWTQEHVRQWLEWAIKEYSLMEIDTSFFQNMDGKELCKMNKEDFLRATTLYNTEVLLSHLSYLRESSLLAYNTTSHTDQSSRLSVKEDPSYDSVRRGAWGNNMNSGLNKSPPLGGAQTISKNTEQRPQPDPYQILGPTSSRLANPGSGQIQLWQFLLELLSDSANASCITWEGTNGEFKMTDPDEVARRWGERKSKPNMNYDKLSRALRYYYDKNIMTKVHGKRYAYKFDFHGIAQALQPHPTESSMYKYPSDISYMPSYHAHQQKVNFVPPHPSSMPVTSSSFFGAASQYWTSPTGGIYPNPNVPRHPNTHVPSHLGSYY
To be noted: protein: recombinant; tags: N-terminal GST; dsDNA, one strand shown. Summed up: (§1)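 Human transcription factors fused to GST were expressed in yeast, captured on glutathione beads, given DNA barcodes and pooled with a GST-only negative control. Pools were incubated with 200 nmole of a 16-mer random double-stranded DNA library in Tris/NaCl/DTT/glycerol buffer at room temperature for 30 min. They were then washed, crosslinked with 0.1% formaldehyde, proximity-ligated (BsaI/T4 ligase, 1 h, 37 °C), PCR-amplified and sequenced on an Illumina NextSeq500. Binding signal is each 6-mer's read frequency for a factor divided by its frequency for the GST control.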

The target of another assay is T2, ELK1 (Homo sapiens, UniProt P19419 1-428).
T2 sequence: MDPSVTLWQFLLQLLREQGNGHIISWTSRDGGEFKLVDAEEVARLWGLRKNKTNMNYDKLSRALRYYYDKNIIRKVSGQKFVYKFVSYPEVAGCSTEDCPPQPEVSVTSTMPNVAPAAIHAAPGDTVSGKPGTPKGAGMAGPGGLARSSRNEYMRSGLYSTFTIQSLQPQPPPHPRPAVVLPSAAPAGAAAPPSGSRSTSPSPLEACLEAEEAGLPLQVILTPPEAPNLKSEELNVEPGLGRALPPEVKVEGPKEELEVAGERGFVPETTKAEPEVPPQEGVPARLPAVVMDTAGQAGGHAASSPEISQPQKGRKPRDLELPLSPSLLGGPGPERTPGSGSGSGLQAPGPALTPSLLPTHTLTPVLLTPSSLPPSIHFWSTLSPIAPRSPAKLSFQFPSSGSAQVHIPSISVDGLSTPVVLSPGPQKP
To be noted: protein: recombinant; tags: N-terminal GST; dsDNA, one strand shown. Summed up: as §1

For a further assay, the target named is T3, GABPA (Homo sapiens, UniProt Q06546 1-454).
T3 sequence: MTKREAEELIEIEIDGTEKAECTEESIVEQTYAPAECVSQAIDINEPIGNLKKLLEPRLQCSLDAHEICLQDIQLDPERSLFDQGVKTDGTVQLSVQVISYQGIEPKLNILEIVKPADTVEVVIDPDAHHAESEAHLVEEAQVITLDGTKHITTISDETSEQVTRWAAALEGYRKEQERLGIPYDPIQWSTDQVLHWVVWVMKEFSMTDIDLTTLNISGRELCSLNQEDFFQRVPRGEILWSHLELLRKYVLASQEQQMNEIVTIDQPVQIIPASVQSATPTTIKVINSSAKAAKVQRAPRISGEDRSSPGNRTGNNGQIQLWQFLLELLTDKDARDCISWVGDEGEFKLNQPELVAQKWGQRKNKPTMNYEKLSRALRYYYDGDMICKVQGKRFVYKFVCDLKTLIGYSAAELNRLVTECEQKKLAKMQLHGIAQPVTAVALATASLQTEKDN
Conditions: protein: recombinant; tags: N-terminal GST; dsDNA, one strand shown. Summed up:
as §1

The target of the next assay is T4, ERG (Homo sapiens, UniProt P11308 1-479).
T4 sequence: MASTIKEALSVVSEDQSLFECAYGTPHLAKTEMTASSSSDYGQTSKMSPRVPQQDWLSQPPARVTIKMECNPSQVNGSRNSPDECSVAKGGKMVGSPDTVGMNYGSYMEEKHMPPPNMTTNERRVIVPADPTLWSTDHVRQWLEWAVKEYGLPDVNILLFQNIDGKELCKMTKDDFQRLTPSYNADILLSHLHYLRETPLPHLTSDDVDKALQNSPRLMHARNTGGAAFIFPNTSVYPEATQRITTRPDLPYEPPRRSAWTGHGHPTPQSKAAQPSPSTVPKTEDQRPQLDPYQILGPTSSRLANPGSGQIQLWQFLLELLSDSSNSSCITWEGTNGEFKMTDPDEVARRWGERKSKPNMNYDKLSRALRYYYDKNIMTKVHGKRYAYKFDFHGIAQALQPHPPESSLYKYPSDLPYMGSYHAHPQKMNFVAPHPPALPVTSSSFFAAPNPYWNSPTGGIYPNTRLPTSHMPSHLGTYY
To be noted: protein: recombinant; tags: N-terminal GST; dsDNA, one strand shown. Summed up: as §1

The target in another assay is ELF1 (Homo sapiens, UniProt P32519 1-619). Conditions: protein: recombinant; tags: N-terminal GST; dsDNA, one strand shown. Summed up: as §1
ELF1, sequence (P32519 whole entry): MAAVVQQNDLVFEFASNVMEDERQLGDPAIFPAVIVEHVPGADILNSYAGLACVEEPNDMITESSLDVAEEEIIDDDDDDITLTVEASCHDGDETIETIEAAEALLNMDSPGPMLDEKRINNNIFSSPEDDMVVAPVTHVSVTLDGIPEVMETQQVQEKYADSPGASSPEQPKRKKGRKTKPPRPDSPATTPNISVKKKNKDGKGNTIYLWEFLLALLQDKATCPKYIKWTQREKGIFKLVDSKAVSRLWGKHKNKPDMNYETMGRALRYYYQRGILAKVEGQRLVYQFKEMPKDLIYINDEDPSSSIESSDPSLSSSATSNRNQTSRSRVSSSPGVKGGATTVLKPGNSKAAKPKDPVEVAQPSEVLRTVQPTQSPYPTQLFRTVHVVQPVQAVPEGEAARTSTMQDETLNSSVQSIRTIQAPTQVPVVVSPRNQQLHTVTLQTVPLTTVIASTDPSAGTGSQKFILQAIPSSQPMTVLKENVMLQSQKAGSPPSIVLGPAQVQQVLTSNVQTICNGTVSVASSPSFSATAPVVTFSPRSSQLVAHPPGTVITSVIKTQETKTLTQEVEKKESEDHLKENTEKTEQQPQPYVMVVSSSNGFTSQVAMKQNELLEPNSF
The target in the next assay is T5, EHF (Homo sapiens, UniProt Q9NZC4 1-300).
T5 sequence: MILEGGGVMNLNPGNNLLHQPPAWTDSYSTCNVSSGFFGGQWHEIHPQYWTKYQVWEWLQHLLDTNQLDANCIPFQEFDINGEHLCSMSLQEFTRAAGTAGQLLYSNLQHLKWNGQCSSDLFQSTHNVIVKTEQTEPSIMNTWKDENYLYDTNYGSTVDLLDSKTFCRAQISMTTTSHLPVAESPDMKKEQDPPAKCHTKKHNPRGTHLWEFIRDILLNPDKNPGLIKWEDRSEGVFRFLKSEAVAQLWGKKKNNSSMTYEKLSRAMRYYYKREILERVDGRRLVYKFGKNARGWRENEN
Conditions: protein: recombinant; tags: N-terminal GST; dsDNA, one strand shown. Summed up: as §1

Another assay addresses SPIB (Homo sapiens, UniProt Q01892 1-262). To be noted: protein: recombinant; tags: N-terminal GST; dsDNA, one strand shown. Summed up:
as §1

The next assay deals with HSF1 (Homo sapiens, UniProt Q00613 1-529). To be noted: protein: recombinant; tags: N-terminal GST; chain copies: 3; dsDNA, one strand shown. Summed up: as §1
HSF1, sequence (Q00613 whole entry): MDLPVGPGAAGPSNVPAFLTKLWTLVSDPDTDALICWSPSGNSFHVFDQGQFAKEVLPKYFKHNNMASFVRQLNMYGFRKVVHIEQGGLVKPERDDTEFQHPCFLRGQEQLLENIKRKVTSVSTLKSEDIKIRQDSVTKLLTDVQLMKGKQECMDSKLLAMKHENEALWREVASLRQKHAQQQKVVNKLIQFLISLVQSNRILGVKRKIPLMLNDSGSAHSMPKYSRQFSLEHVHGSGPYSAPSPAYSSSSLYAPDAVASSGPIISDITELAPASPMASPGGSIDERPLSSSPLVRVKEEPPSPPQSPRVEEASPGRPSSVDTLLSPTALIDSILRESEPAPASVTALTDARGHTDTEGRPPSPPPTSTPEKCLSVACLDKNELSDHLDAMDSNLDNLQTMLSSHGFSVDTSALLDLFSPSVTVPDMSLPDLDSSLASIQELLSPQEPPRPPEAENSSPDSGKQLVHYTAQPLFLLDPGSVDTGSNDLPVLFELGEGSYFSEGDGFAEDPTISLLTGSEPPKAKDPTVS
For the next assay, the target named is ELF4 (Homo sapiens, UniProt Q99607 1-663). Conditions: protein: recombinant; tags: N-terminal GST; dsDNA, one strand shown. Summed up:
as §1

The target of the next assay is T6, ELK4 (Homo sapiens, UniProt P28324-2 1-405).
T6 sequence: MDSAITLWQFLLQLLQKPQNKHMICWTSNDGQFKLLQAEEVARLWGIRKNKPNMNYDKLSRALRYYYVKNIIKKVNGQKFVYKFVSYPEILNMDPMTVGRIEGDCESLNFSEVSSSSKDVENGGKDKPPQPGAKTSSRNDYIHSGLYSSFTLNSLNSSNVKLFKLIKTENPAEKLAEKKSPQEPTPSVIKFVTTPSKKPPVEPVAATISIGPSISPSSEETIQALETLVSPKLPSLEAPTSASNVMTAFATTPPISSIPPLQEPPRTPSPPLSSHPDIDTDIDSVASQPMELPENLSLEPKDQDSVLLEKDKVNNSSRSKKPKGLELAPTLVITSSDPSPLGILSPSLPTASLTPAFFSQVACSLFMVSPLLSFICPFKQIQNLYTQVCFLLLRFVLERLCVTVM
Conditions: protein: recombinant; tags: N-terminal GST; dsDNA, one strand shown. Summed up:
as §1

A further assay deals with T7, ETV2 (Homo sapiens, UniProt O00321 1-342).
T7 sequence: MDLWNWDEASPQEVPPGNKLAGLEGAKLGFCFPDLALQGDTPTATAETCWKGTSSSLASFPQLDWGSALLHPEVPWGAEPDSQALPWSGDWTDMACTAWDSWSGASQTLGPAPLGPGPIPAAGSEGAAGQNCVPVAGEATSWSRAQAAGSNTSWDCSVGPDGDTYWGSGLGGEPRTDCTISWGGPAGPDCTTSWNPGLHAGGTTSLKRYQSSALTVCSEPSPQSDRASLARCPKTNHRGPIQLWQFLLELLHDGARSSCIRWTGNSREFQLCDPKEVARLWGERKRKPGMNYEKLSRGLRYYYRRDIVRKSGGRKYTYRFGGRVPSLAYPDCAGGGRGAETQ
Conditions: protein: recombinant; tags: N-terminal GST; dsDNA, one strand shown. Summed up:
as §1

A further assay concerns the target ETV1 (Homo sapiens, UniProt P50549 1-477). Conditions: protein: recombinant; tags: N-terminal GST; dsDNA, one strand shown. Summed up: as §1
For the next assay, the target named is T8, ERF (Homo sapiens, UniProt P50548 1-548).
T8 sequence: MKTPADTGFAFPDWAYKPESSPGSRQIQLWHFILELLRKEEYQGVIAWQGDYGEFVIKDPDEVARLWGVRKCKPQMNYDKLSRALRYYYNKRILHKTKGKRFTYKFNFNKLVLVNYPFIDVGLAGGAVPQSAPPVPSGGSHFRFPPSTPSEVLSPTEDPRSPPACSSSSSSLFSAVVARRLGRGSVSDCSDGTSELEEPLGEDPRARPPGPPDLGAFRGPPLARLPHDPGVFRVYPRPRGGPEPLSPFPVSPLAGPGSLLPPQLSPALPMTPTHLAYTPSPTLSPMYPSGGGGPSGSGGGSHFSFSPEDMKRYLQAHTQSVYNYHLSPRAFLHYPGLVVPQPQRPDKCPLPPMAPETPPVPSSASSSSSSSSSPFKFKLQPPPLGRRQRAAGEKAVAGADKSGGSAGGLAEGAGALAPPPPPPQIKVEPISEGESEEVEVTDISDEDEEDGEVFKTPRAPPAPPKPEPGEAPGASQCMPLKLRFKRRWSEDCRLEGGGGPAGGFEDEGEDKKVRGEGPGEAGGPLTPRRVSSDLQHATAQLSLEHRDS
Conditions: protein: recombinant; tags: N-terminal GST; dsDNA, one strand shown. Summed up:
as §1

The target of the next assay is T9, ETV3L (Homo sapiens, UniProt Q6ZN32 1-361).
T9 sequence: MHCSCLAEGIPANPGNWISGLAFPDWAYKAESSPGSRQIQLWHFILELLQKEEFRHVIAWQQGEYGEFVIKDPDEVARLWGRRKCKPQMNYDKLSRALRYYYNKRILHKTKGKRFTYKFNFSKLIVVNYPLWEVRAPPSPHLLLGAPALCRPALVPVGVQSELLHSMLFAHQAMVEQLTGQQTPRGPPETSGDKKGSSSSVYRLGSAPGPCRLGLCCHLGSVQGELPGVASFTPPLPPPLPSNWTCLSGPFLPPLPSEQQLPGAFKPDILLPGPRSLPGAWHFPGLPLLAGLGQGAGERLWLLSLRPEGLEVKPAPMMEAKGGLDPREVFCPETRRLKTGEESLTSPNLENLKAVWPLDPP
Conditions: protein: recombinant; tags: N-terminal GST; dsDNA, one strand shown. Summed up: as §1

A further assay deals with T10, ETV7 (Homo sapiens, UniProt Q9Y603 1-341).
T10 sequence: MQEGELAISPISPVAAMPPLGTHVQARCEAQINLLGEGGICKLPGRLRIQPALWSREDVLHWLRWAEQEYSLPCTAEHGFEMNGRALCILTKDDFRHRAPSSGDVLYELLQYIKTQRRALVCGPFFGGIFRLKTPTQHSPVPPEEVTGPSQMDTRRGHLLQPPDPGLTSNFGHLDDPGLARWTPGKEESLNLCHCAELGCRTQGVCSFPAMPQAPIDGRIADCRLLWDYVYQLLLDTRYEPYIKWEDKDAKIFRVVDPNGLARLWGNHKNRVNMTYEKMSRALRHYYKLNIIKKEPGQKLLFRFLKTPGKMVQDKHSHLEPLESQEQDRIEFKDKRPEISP
To be noted: protein: recombinant; tags: N-terminal GST; dsDNA, one strand shown. Summed up:
as §1

The next assay concerns the target T11, ETV3 (Homo sapiens, UniProt P41162-2 1-143).
T11 sequence: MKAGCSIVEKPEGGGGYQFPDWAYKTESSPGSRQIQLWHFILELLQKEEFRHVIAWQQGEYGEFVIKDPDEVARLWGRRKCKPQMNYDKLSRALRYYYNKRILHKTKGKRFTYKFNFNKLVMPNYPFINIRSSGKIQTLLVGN
Conditions: protein: recombinant; tags: N-terminal GST; dsDNA, one strand shown. Summed up:
as §1

In a further assay the target is ETV6 (Homo sapiens, UniProt P41212 1-452). Conditions: protein: recombinant; tags: N-terminal GST; dsDNA, one strand shown. Summed up:
as §1

SPIB, sequence (Q01892 whole entry): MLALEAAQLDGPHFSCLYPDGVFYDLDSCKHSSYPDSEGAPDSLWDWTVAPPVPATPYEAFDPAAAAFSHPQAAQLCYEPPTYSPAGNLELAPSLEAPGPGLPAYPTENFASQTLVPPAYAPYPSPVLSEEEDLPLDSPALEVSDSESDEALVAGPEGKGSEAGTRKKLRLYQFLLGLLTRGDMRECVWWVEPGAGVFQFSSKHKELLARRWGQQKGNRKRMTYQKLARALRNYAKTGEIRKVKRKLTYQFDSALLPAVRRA
ETV1, sequence (P50549 whole entry): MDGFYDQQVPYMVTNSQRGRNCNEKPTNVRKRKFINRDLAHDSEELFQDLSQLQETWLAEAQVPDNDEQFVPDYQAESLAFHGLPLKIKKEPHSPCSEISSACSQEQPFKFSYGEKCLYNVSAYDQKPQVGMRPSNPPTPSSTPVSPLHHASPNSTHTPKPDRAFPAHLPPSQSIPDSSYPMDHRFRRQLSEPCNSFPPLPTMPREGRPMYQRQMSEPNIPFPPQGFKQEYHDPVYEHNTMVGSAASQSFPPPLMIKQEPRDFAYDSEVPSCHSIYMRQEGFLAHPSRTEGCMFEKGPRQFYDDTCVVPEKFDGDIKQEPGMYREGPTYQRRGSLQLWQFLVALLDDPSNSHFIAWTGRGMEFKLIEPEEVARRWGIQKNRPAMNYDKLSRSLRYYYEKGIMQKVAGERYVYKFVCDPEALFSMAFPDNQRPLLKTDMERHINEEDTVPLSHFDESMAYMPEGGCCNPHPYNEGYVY
ETV6, sequence (P41212 whole entry): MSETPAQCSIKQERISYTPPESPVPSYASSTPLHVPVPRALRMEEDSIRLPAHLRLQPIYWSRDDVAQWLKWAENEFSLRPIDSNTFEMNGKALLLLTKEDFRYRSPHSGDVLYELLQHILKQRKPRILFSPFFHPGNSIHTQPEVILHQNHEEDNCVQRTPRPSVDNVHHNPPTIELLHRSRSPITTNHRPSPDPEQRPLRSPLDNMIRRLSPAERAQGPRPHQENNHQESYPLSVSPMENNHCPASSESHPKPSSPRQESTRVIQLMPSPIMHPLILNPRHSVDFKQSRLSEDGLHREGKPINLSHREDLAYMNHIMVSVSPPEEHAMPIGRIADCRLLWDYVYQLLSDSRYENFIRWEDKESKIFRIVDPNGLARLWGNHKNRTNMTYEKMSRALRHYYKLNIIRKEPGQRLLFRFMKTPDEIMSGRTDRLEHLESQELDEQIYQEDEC
ELF4, sequence (Q99607 whole entry): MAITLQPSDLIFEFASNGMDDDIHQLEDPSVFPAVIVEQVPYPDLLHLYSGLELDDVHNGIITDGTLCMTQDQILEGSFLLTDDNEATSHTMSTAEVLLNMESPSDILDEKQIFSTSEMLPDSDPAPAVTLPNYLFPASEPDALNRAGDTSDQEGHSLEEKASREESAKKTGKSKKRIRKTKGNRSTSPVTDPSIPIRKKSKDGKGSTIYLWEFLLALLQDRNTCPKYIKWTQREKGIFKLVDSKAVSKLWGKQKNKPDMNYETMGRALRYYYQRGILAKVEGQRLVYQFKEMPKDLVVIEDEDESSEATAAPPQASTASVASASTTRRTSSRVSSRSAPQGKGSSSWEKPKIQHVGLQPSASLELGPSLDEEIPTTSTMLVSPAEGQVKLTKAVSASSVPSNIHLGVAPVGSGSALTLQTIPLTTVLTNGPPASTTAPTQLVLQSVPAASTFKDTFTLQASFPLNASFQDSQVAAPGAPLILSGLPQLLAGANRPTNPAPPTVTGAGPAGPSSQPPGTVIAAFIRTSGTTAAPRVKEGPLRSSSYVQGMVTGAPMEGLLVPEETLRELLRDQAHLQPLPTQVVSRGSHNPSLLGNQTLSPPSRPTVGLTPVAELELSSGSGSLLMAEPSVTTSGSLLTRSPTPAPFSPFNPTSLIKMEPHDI

As for TCAGCT, the binding signal with FLI1 is 1.09 fold enrichment (6-mer frequency, TF over GST control); with ELK1, 1 fold enrichment (6-mer frequency, TF over GST control); with GABPA, 1.04 fold enrichment (6-mer frequency, TF over GST control); with ERG, 1.06 fold enrichment (6-mer frequency, TF over GST control); with ELF1 it was 1.12 fold enrichment (6-mer frequency, TF over GST control); with EHF, 1.11 fold enrichment (6-mer frequency, TF over GST control). For the same sequence, the binding signal is 1.09 fold enrichment (6-mer frequency, TF over GST control) with SPIB; 1.07 fold enrichment (6-mer frequency, TF over GST control) with HSF1; 1.03 fold enrichment (6-mer frequency, TF over GST control) in the assay with ELF4; 1.14 fold enrichment (6-mer frequency, TF over GST control) with ELK4; 1.11 fold enrichment (6-mer frequency, TF over GST control) with ETV2; 1.14 fold enrichment (6-mer frequency, TF over GST control) with ETV1. Besides, the binding signal with ERF was 1.09 fold enrichment (6-mer frequency, TF over GST control); in the assay with ETV3L, 1.09 fold enrichment (6-mer frequency, TF over GST control); in the assay with ETV7 it was 1.01 fold enrichment (6-mer frequency, TF over GST control); with ETV3 it was 1.05 fold enrichment (6-mer frequency, TF over GST control); in the assay with ETV6 it was 1.04 fold enrichment (6-mer frequency, TF over GST control).

The values are drawn from article PMC7862700, “An all-to-all approach to the identification of sequence-specific readers for epigenetic DNA modifications on cytosine”.
